Screening data deposited in PubChem BioAssay by National Center for Advancing Translational Sciences (NCATS).
The list is not random: actives were taken first. Their share in the collection is about 2.8%.
PI5P4Ka inh = PI5P4K alpha (human) kinase inhibition; PI5P4Kalpha enzyme, ADP-Glo luminescence, 60 min; active compounds read low; P48426; AID 652105; 330,000 compounds, 1.2% hits; max response, %; active = max response of -50% or lower; inconclusive = between -30% and -50%; inactive = -30% or higher; note: value at the top dose of about 77 µM; % is set by controls: 0 for no effect and ±100 for the full control effect
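Human PI5P4Kalpha with substrate in 0.038 M HEPES pH 7.4, 0.28 mM EGTA, 0.1% CHAPS, 5% DMSO; reaction started with 5 microM ATP (final), 60 min at room temperature. ADP formed read by ADP-Glo luminescence.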
WRN inhibitor = inhibitors of human WRN helicase | WRN helicase unwinding, fluorescent forked duplex, kinetic | Potency, µM (titrated, usually from 114 µM), for inactives: top-dose activity change, negative = inhibition, usual class: inhibitors | 360,000 compounds, 0.46% hits; note: potency is the fitted concentration of half-maximal effect; % is set by controls: 0 for no effect and ±100 for the full control effect; nearly all actives have a fitted effect of over 55% in size
Target sequence (Q14191 whole entry, looked up): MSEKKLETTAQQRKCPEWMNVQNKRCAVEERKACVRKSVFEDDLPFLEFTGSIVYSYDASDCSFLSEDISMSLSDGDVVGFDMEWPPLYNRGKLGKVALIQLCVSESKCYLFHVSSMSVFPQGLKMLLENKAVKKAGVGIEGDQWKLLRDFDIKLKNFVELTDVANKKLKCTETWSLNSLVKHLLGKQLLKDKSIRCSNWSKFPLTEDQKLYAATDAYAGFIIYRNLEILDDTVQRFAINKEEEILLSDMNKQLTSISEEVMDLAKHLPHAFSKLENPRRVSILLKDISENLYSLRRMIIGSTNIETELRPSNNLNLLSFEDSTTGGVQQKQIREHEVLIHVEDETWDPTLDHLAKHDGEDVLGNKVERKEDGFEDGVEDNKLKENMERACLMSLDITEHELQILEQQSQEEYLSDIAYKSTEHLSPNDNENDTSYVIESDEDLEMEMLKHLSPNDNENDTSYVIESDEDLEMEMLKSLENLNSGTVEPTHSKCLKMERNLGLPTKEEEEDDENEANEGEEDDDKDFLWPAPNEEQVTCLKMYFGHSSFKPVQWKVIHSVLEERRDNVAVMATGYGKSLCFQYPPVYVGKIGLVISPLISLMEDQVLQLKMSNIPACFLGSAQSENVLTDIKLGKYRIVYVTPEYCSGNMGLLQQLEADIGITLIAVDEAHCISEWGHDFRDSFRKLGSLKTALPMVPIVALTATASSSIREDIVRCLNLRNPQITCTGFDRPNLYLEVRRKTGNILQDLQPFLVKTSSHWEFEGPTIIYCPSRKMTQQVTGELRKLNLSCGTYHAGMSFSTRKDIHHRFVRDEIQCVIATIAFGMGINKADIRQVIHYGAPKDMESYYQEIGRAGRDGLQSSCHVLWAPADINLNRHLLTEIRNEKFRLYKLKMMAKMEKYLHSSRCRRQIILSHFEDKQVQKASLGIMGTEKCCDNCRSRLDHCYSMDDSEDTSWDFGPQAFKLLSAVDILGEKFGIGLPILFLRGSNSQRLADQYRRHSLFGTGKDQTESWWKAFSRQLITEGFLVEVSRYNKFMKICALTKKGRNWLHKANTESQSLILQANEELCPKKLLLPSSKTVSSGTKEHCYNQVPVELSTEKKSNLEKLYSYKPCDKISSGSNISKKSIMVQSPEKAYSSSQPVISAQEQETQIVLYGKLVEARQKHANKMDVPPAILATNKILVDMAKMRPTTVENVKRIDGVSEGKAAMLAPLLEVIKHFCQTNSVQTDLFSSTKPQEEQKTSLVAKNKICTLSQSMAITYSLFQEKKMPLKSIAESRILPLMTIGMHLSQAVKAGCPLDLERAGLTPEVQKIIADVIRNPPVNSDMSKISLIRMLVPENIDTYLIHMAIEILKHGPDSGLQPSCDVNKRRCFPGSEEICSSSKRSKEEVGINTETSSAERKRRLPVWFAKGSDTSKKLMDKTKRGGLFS
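Kinetic red-fluorescence monitoring (525/598 nm) tracks WRN helicase activity after 100 nM fluorophore-quencher forked duplex and 2 mM ATP are added to 20 nM enzyme pretreated 15 min at room temperature with compound.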
Pol beta inh = inhibitors of human DNA polymerase beta. 340,000 compounds, 1.3% hits. Pol beta primer extension/strand displacement, fluorescence kinetic. P06746. AID 485314. Potency, µM (doses to about 114 µM), for the others: at the highest dose activity change, negative = inhibition, usual class: inhibitors; note: potency is the fitted concentration of half-maximal effect; % is set by controls: 0 for no effect and ±100 for the full control effect
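Reaction started by 50 nM substrate onto compound-treated Pol beta (10 nM, 15 min preincubation, room temperature); plates read at 0 min and 10 min. Normalized concentration-effect data fitted by four-parameter Hill equation.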
POLH inh = blocks human DNA polymerase eta activity. 390,000 compounds, 1.2% hits. recombinant Pol eta, fluorescent DNA replication assay. AID 588591. Q9Y253. Potency, µM (doses to about 114 µM), for the others: at the top dose activity change, negative = inhibition, hits mostly inhibitors; note: potency is the fitted concentration of half-maximal effect; % is set by controls: 0 for no effect and ±100 for the full control effect
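Fluorescent replication assay: 50 nM final substrate added after a 15 min room-temperature compound preincubation with 10 nM enzyme. Signal taken at 0 min and again at 10 min.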
Pol iota inh = blocks human DNA polymerase iota activity. Pol iota fluorescent replication assay, 10 min. Q9UNA4. Potency, µM (highest dose often 115 µM), for inactives: at the highest dose activity, negative = inhibition, actives largely listed as inhibitors. 390,000 compounds, 1% hits; note: potency is the fitted concentration of half-maximal effect
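Pol iota at 10 nM preincubated 15 min with compounds at room temperature; reaction started with fluorescent substrate, 50 nM final. Fluorescence read kinetically at 0 and 10 min; buffer-only wells as negative control.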
Pol kappa inh = DNA polymerase kappa (human) inhibition; Q9UBT6; purified Pol kappa, fluorescent DNA synthesis assay, 10 min; Potency, µM (series often up to 107 µM), without a hit: top-dose activity, negative = inhibition, most hits filed as inhibitors; 400,000 compounds, 0.53% hits; note: potency is the fitted concentration of half-maximal effect; % is set by controls: 0 for no effect and ±100 for the full control effect
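10 nM Pol kappa was preincubated with compounds for 15 min at room temperature. Reaction started with 50 nM (final) substrate. Fluorescence read kinetically at 0 and 10 min.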
ADP-Glo interf = ADP-Glo luciferase interference, PI5P4K counter-screen; shares compounds with PI5P4Ka inh; ADP-Glo detection counter-screen, luciferase luminescence, no enzyme; Potency, µM (top dose mostly 76.9 µM), inactives show at the top dose activity change, negative = inhibition, hits mostly inhibitors; 1,100 tested, under 10 active; AID 743285
Active calls of the source: *; [ ] = another dose, or the depositor's remark. Unless noted, calls come from the whole dose curve; as a rule, active = well fitted curve in the direction sought with a large enough effect; inconclusive = small, poorly fitted or top-dose-only effect, or another doubt; inactive = no such curve, though single readings can be large; an effect the other way counts as inactive or inconclusive.

How did CC(=O)Nc1nnc(SCc2cc(=O)c3cccc(C)c3[nH]2)s1 do in these assays?
Pol beta inh: -13.9%; POLH inh: inconclusive; Pol iota inh: 9.9%; Pol kappa inh: 2.3%[60.1 µM]

How did O=C(NCc1ccccc1)C(c1ccccc1F)n1c(=O)c(-c2ccco2)nc2ccccc21 (stereo unspecified) do in these assays?
PI5P4Ka inh: -63.6*; WRN inhibitor: -5.8%; ADP-Glo interf: -5.3%

What do the screens show for `Cc1cccc(OCC(=O)Nc2cc(-c3nc4cc(Cl)ccc4o3)ccc2C)c1`?
Pol iota inh: -11.1%; Pol kappa inh: -12.2%

How did c1csc(CNc2nc(NCC3CCCCC3)c3sccc3n2)c1 do in these assays?
WRN inhibitor: -2.6%; ADP-Glo interf: 1.6%

What do the screens show for `CCC(=O)c1ccc(OCC(=O)N2CCN(S(=O)(=O)c3ccc(Cl)s3)CC2)cc1`?
PI5P4Ka inh: -53.6*; WRN inhibitor: -20.2%; POLH inh: 44.7µM*; Pol iota inh: inconclusive; Pol kappa inh: inconclusive; ADP-Glo interf: -11.3%

Results for COc1ccccc1CNc1nc(NCc2ccccc2OC)c2sccc2n1 ?
WRN inhibitor: -10.6%; ADP-Glo interf: -3.7%

What do the screens show for `O=C(O)c1cccc(NC(=O)c2cn(-c3ccccc3)nc2-c2cc3ccccc3o2)c1`?
PI5P4Ka inh: -52.6*; WRN inhibitor: -23.6%[57.1 µM]; Pol beta inh: inconclusive; POLH inh: inconclusive; Pol iota inh: inconclusive; Pol kappa inh: -27.5%; ADP-Glo interf: -7.8%

What do the screens show for `Oc1c(C(c2ccccc2F)N2CCOCC2)sc2nc(-c3ccco3)nn12` (stereo unspecified)?
Pol beta inh: -16.4%; POLH inh: -6.3%; Pol iota inh: -13.5%; Pol kappa inh: 9.2%[60.1 µM]

Results for O=C(Nc1ccc(S(=O)(=O)NC2=NCCCCC2)cc1)C1COc2ccccc2O1 (stereo unspecified) ?
PI5P4Ka inh: 4.8; WRN inhibitor: -3.3%; Pol beta inh: -27.7%; POLH inh: -9.3%; Pol iota inh: 9.3%; Pol kappa inh: -9.1%

How did CCCNC(=O)C1(C)CCCN(C(=O)c2cc(C)nn2C(C)(C)C)C1 (stereo unspecified) do in these assays?
PI5P4Ka inh: -71.1*; WRN inhibitor: 0.3%; ADP-Glo interf: 2.1%

What do the screens show for `O=C(c1cc2nc(C3CC3)cc(C(F)F)n2n1)N1CCOCC1`?
PI5P4Ka inh: -62.7*; WRN inhibitor: inconclusive; Pol beta inh: 50.1µM*; POLH inh: 12.6µM*; Pol iota inh: inconclusive; Pol kappa inh: 79.4µM*; ADP-Glo interf: -12.4%

Results for N#Cc1ccc(COC(=O)CC(NC(N)=O)c2ccc(Cl)cc2)cc1 (stereo unspecified) ?
PI5P4Ka inh: inconclusive; WRN inhibitor: 3.5%; Pol beta inh: 11.0%; POLH inh: inconclusive; Pol iota inh: 1.7%; Pol kappa inh: -15.2%; ADP-Glo interf: 3.8%

Results for Cc1ccc(-n2c(=S)[nH]c3sc4c(c3c2=O)CCC4)cc1 ?
PI5P4Ka inh: -54.6*; WRN inhibitor: inconclusive; Pol beta inh: 4.4%; POLH inh: -9.4%; Pol iota inh: 22.4%; Pol kappa inh: 0.3%; ADP-Glo interf: -0.1%

Results for O=C(COC(=O)C1CCCCC1)Nc1ccccc1OC(F)F ?
PI5P4Ka inh: -68.0*; WRN inhibitor: inconclusive; Pol beta inh: 21.5%; POLH inh: -18.6%; Pol iota inh: 81.0%; Pol kappa inh: -14.6%; ADP-Glo interf: -4.6%

Results for O=C(c1cccc(S(=O)(=O)N2CCCC2)c1)N1CCN(Cc2ccccc2)CC1 ?
PI5P4Ka inh: -1.1; WRN inhibitor: -4.3%; POLH inh: -1.1%; Pol iota inh: -25.8%; Pol kappa inh: -14.5%

What do the screens show for `Cc1cccc(-n2c(C)cc(/C=C3/C(=N)N4C(c5ccccc5)=CSC4=NC3=O)c2C)c1`?
PI5P4Ka inh: -7.8; WRN inhibitor: -7.4%; Pol beta inh: -20.4%; POLH inh: -9.8%; Pol iota inh: 5.1%; Pol kappa inh: -9.4%

Results for Cc1cccc(C)c1NC(=O)C(c1ccccc1)n1c(=O)c(-c2ccco2)nc2ccccc21 (stereo unspecified) ?
PI5P4Ka inh: -51.8*; WRN inhibitor: -11.5%; ADP-Glo interf: -4.2%

How did COc1ccccc1CNc1nc(NCc2ccc3occc3c2)c2sccc2n1 do in these assays?
WRN inhibitor: -8.4%; ADP-Glo interf: 1.0%

What do the screens show for `O=C1COc2ccc(S(=O)(=O)NCCc3ccccc3)cc2N1`?
PI5P4Ka inh: -50.8*; WRN inhibitor: -4.3%; Pol beta inh: 12.7%; POLH inh: -23.6%; Pol iota inh: inconclusive; Pol kappa inh: -20.4%; ADP-Glo interf: 1.7%

What do the screens show for `O=C(C[n+]1ccc2ccccc2c1)c1ccc(F)cc1`?
Pol iota inh: 1.7%; Pol kappa inh: -0.5%

How did CCN(CC(=O)Nc1ccc(OC)cc1)C(=O)c1ccc([N+](=O)[O-])cc1 do in these assays?
PI5P4Ka inh: -64.2*; WRN inhibitor: -19.5%; Pol beta inh: 3.1%; POLH inh: 3.6%; Pol iota inh: 19.3%; Pol kappa inh: -6.8%; ADP-Glo interf: 3.0%

Results for C[C@@H]1OC(O[C@H]2[C@H](Oc3cc(O)c4c(=O)c(O)c(-c5ccc(O)cc5)oc4c3)O[C@H](CO)[C@@H](O)[C@@H]2O)[C@H](O)[C@H](O)[C@H]1O (stereo partly specified) ?
Pol kappa inh: 8.1%[60.1 µM]

How did Cc1noc(C)c1C(=O)OC(C)C(=O)c1ccc(C(C)(C)C)cc1 (stereo unspecified) do in these assays?
PI5P4Ka inh: 3.2; WRN inhibitor: -0.7%; POLH inh: -3.4%

How did Cc1cccc(C)c1NC(=O)C(c1ccc(C#N)cc1)n1c(=O)c(-c2ccco2)nc2ccccc21 (stereo unspecified) do in these assays?
PI5P4Ka inh: -52.8*; WRN inhibitor: -3.3%; ADP-Glo interf: -1.5%

What do the screens show for `Cc1cccc(NC(=O)CSC2=Nc3ccccc3C3=NC(CC(=O)NCc4cccs4)C(=O)N23)c1` (stereo unspecified)?
Pol beta inh: -18.5%; POLH inh: -21.3%; Pol iota inh: 28.9%; Pol kappa inh: 1.8%
